LANA-H2B inh: blocks KSHV LANA binding to histone H2A/H2B; cell-free LANA-H2A/H2B peptide, fluorescence polarization; Q9QR71; inhibition, % (concentration not given with the values); 320,000 tested, 0.6% active; AID 2629; in the data active means inhibition mostly above about 10%, no sharp cut-off; inactive means mostly below about 6.7%
PRMT1 FP inh: PRMT1 (human) inhibition, primary screen. Q99873. AID 652257. recombinant PRMT1, activity-based probe fluorescence polarization. 370,000 tested, 1.3% active. inhibition, % at 2.79 µM;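 active means inhibition above about 21% made by adding two undisclosed values, limit read from the data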
Target sequence (Q99873 whole entry, looked up): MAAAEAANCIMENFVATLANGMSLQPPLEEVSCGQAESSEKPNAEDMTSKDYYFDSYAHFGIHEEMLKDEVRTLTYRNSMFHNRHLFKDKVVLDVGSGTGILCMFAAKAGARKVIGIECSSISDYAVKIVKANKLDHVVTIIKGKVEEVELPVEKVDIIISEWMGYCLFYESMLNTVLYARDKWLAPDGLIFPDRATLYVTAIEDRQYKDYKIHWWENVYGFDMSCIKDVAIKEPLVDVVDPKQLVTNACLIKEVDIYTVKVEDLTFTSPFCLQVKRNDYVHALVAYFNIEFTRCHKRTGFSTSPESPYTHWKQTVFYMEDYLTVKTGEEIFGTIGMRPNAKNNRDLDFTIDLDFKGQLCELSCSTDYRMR
ABHD5-PLIN5 inh: blocks binding of human ABHD5 to perilipin-5; Split G. princeps luciferase complementation, luminescence, 4 h; Q00G26+Q8WTS1; inhibition, % at 4 µM; 360,000 tested, 0.78% active;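 active means inhibition above the mean inhibition across every tested compound plus 3 SD, cut at about 22% in these data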;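 further: 0% = DMSO only wells and the 100% control is not disclosed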
ALR H2O2 inh: human ALR oxidase inhibition via reduced H2O2 | P55789 | purified ALR, DTT oxidation, H2O2 HRP-luminol luminescence | inhibition, % (test concentration not listed) | 290,000 tested, 3.8% active | AID 485317;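 active means mean replicate inhibition above about 79%, with every replicate also reaching it, limit read from the data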
Target sequence (P55789 whole entry, looked up): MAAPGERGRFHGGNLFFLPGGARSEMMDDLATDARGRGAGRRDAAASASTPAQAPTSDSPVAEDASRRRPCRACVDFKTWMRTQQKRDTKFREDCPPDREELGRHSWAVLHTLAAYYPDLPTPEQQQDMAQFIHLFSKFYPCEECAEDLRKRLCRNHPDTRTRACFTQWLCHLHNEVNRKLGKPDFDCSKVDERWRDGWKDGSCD
Rtt109 HAT inh: C. albicans Rtt109 histone acetyltransferase inhibition; inhibition, % at 34.9 µM; purified Rtt109/Vps75, ThioGlo CoA-SH fluorescence, 4 h; AID 540336; 330,000 tested, 0.16% active; Q5AAJ8;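 active means inhibition of at least 50% in every replicate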
rCAG binder: molecules binding r(CAG) RNA repeats. r(CAG) RNA repeat, TO-PRO-1 dye displacement fluorescence. inhibition, % at 3 µM. 370,000 tested, 1.3% active. AID 651821;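 active means inhibition above the plate cutoff, the mean of all test compounds on that plate plus 3 SD, cut at about 35% in these data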;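 further: 0% = DMSO alone and 100% = 100 µM mitoxantrone as full dye displacement; higher means more dye released from RNA so lower well fluorescence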
* hit, by the source's call; · = no result shown. Most compounds without a hit are left out; they make up all but 5.9% or so of the library.

SMILES | LANA-H2B inh | PRMT1 FP inh | ABHD5-PLIN5 inh | ALR H2O2 inh | Rtt109 HAT inh | rCAG binder
O=C(COC(=O)c1ccccc1)Nc1cccc(S(=O)(=O)N2CCCCC2)c1 | · | 2 | 7 | · | -4 | 4
CCN1C(=O)/C(=C2\C=Cc3ccccc3N2CC)SC1=S | -4 | 1 | 6 | · | 18 | 0
O=C1Oc2ccccc2C(=O)/C1=C\N1CCN(c2ccccc2)CC1 | 5 | -2 | 0 | 97* | 6 | 5
CC(C)(C)NC(=O)NC(=O)CN1CCc2ccccc21 | -5 | 2 | -1 | -2 | -7 | 6
N#Cc1ccc(C(=O)N2CCCCC2c2cc(C(=O)Nc3ccc4c(c3)OCO4)no2)cc1 (stereo not given) | · | -2 | 1 | · | · | 2
CCCCC(=O)NC(=S)Nc1cc(C(=O)O)ccc1OC | -8 | 0 | 1 | -1 | -6 | 0
Cc1ccc(-c2cc(C(=O)NN=C/C=C/c3ccco3)[nH]n2)cc1C | · | 5 | · | · | · | 28
CCOC(=O)[C@]12CCCC=C1N(Cc1ccc(OC)cc1)C(=O)[C@@H]2CC(=O)N1CCSCC1 | · | 0 | · | · | · | 0
C=CCc1cccc(CNc2nc3ccccc3n2C(C)C)c1O | 5 | 0 | -1 | 17 | 34 | -1
O=C1/C(=C/c2ccccn2)SC(=S)N1NS(=O)(=O)c1ccccc1 | -3 | 2 | 4 | 3 | 10 | 32
Cn1c(=O)cc(OCC(=O)NCc2ccccn2)c2ccccc21 | 2 | 0 | 73* | -14 | -9 | -5
Cn1c(N2CCOCC2)nc(-c2ccccc2)c1-c1ccccc1 | -2 | -5 | -9 | 99* | · | -8
O=C(COC(=O)c1cc(-c2cccs2)nc2ccccc12)NCc1ccco1 | -2 | 13 | 17 | 8 | -64 | 18
Cc1ccc(NC(=O)CSCC(=O)Nc2ccc(N3CCOCC3)c(Cl)c2)cc1 | 0 | 1 | -1 | 98* | 5 | 1
CCOC(=O)c1ccc(-n2[nH]c(-c3ccccc3)cc2=O)cc1 | 2 | 0 | -16 | -33 | 0 | 49*
CCOc1cc(/C=N/NC(=O)CSc2cccc3cccnc23)ccc1O | -8 | 0 | 3 | 99* | 0 | -2
CCCS(=O)(=O)NC(=O)C1(C)CCCN(C(=O)C(C)(C)Oc2ccc(Cl)cc2)C1 (stereo not given) | · | -1 | 3 | · | · | 15
C[C@H]1[C@@H](OC(=O)Nc2ccc(Cl)cc2)CC[C@@]23CCCN2C(=O)CCC[C@@H]13 | · | -1 | · | · | · | ·
O=C(CCN1CCOCC1)NNC(=S)NC(=O)c1ccccc1 | -1 | 6 | -12 | 99* | -7 | -2
O=c1[nH]c(Cc2ccccc2)nc2c1oc1ccccc12 | 8.2* | 0 | -7 | -4 | 4 | 1
CN(Cc1ncc[nH]1)C(=O)CC1C(=O)NCCN1Cc1c(F)cccc1Cl (stereo not given) | 4 | 3 | 1 | -4 | -3 | 1
COc1ccc(C(NC(=O)CN2C(=O)NC3(CCc4ccccc43)C2=O)c2ccc(OC)cc2)cc1 (stereo not given) | · | 0 | -6 | · | 33 | -2
COc1ccc2[nH]c(=O)c(CN(C3CCCCC3)C(c3nnnn3Cc3ccco3)C(C)C)cc2c1 (stereo not given) | 7 | · | 46* | · | 6 | ·
COCCC(=O)N1CCC(Oc2ccc(C(=O)NCCC3=CCCCC3)cc2)CC1 | 2 | 4 | 5 | -1 | 7 | -5
O=C(c1ccc(F)cc1)C1CCN(c2ncnc3sccc23)CC1 | · | -3 | · | · | · | ·
SMILES | LANA-H2B inh | PRMT1 FP inh | ABHD5-PLIN5 inh | ALR H2O2 inh | Rtt109 HAT inh | rCAG binder
Cc1ccc(CNS(=O)(=O)c2ccc3c(c2)NC(=O)CS3)cc1 | 2 | 3 | -2 | 7 | 2 | 2
Cc1ccccc1N1CCN(C(=O)[C@@H]2CCCN2C2=NS(=O)(=O)c3ccccc32)CC1 | 3 | 1 | 1 | 40 | 4 | 4
Oc1ccccc1N1CCN(c2nnnn2-c2ccccc2)CC1 | -2 | 2 | -2 | 99* | -1 | 2
O=C(CNCc1ccco1)Nc1ccc(N2CCCCCC2)cc1 | -3 | -2 | -3 | 99* | 2 | -5
CCc1cc2c(COC(=O)c3cccc(NS(C)(=O)=O)c3)cc(=O)oc2cc1O | 2 | 0 | -9 | -3 | 0 | 25
O=C(NCc1cccs1)C1CCCN(S(=O)(=O)c2cnc[nH]2)C1 (stereo not given) | · | 6 | 1 | · | 8 | -1
C[C@@H]1CN([C@@H](C)CO)C(=O)CCCn2nncc2CO[C@H]1CN(C)C(=O)Nc1ccc(N2CCN(C)CC2)cc1 | · | 1 | · | · | · | 2
CCOc1ccc(OCCC(=O)OCC(=O)Nc2cc(C)nn2-c2ccccc2)cc1 | 0 | 2 | -5 | 23 | 8 | -3
O=C(O)c1[nH]c2ccccc2c1NS(=O)(=O)c1ccc(F)cc1 | 2 | 2 | -7 | 94* | 3 | 11
CC(C)C(=O)NC(c1ccc(N(C)C)cc1)c1c(O)ccc2ccccc12 (stereo not given) | 27* | 4 | 5 | 14 | -6 | 0
O=C(CNS(=O)(=O)c1ccccc1F)Nc1ccc(N2CCOCC2)cc1 | 4 | -3 | -6 | 94* | -5 | -2
Cn1nc(-c2ccc(Cl)cc2)c2cc(C(=O)NCCCN3CCOCC3)sc21 | 1 | · | -1 | 95* | -10 | ·
O=C(C1CC1)N1CCN(c2ccc(O)cc2)CC1 | -2 | 7 | -4 | 99* | 4 | 0
COc1ccc(CNC(=O)COc2cc(O)c3c(c2)OC(C)(C)CC3=O)c(OC)c1 | 3 | 4 | 1 | 19 | 1 | -5
Cc1n[nH]c(=O)c2c(NC(=O)CSc3nn(-c4ccccc4)c(=S)s3)oc(C)c12 | -2 | 2 | -8 | 99* | 4 | 14
CN1CCN(/N=C/c2nc(-c3cccc([N+](=O)[O-])c3)n3ccccc23)CC1 | 5 | 1 | -4 | 99* | 13 | 8
COc1ccc2[nH]c(=O)c(CN(Cc3nnnn3Cc3ccco3)C3CCCCC3)cc2c1 | -4 | 2 | 21 | -2 | 14 | 0
Fc1ccc(NC(=S)Nc2ccc(Br)cc2)cc1 | · | 0 | -10 | · | 55* | 5
OCc1ccc(-c2nn(Cc3ccccc3)c3ccccc23)o1 | -7 | 19 | 21 | 92* | 0 | 4
Cn1c(/C(C#N)=C/c2ccncc2)nc2ccccc21 | -3 | -2 | -2 | 3 | · | -1
CCOC(=O)c1[nH]c2ccc(C)cc2c1NC(=O)CN1CCCCC1 | -3 | 0 | 2 | 98* | 12 | -2
Cc1ccc(O)c(NC2=C(Cl)C(=O)N(Cc3ccccc3)C2=O)c1 | · | 24* | 21 | · | -2 | 17
CC(=O)Nc1ccc(NC(=O)Nc2cccc(Cl)c2)cc1 | -5 | 3 | 0 | -3 | -3 | 2
CC(C)[C@@H](C)/C=C/[C@@H](C)[C@H]1CC[C@@H]2[C@]1(C)CCC1[C@]23C=C[C@]2(C[C@@H](O)CC[C@]12C)N(C(=O)Cc1ccccc1)O3 (stereo not given in full) | · | -2 | · | · | · | 3

Compound activity from PubChem.
